PubChem BioAssay AID1259313 (Sanford-Burnham Center for Chemical Genomics, 2017)
About 8,500 (2.5%) of roughly 340,000 compounds were called active. What follows is part of a selection rich in actives, with near analogues and random picks from the rest. A number with no mark means an inactive call.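 Rule for the calls: active = melting temperature shift of at least 10% of the positive control shift, at one fixed dose; inactive = the rest.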

system: Glutamate receptor ionotropic, NMDA 3A (GRIN3A) ligand-binding domain; assay: binders of NR3A ligand-binding domain, primary screen, biophysical, differential scanning fluorimetry, uHTS (AID 1259313); settings: NR3A LBD differential scanning fluorimetry, at 25 µM, hits give high values, 0% = protein alone, 100% = glycine-bound protein

Row | Structure (SMILES) | Tm shift relative to glycine control
1 | CC(C)(C)C(=O)Nc1ccc(C(=O)N/N=C/c2ccccc2OC(=O)c2ccc(Cl)cc2Cl)cc1 | 2.16%
2 | O=C(N/N=C/c1c(Cl)[nH]c2ccccc12)c1sc2ccccc2c1Cl | 28.2% (active)
3 | O=C(N/N=C/c1ccccc1O)C1CCCC1 | -0.52%
4 | COc1ccc(/C=C2/C(=O)N(c3ccccc3)N=C2C)c(OC)c1 | -4.6%
5 | N#CC1(Nc2ccc(-c3ccc(Cl)cc3)cc2)CCCC1 | 20.4% (active)
6 | O=C(O)c1ccc(NC(=O)c2cn(-c3ccccc3)nc2-c2ccc(Cl)cc2)cc1 | 12% (active)
7 | Cc1cc(/C=N/n2cnnc2)c(C)n1-c1ccc2ncccc2c1 | -0.4%
8 | CCN(C(=O)COC(=O)c1ccc(COc2ccc3c(C)cc(=O)oc3c2)cc1)C1CCS(=O)(=O)C1 (configuration not stated) | 2.72%
9 | COc1cc(C#Cc2ccc3cc(CCCO)oc(=O)c3c2)cc(OC)c1 | -0.81%
10 | Cc1ccc(CNC(=O)CCNS(=O)(=O)c2ccc(Br)s2)cc1 | 0.52%
11 | CCOc1ccc(CN2CCN(CCCc3ccccc3)C(CCO)C2)cc1 (configuration not stated) | 0.91%
12 | COc1cc(NC(=O)c2ccccc2NS(=O)(=O)c2ccc(Cl)s2)cc(OC)c1 | 21.3% (active)
13 | O=C(CN1CCOCC1)N/N=C/c1ccc(-c2ccc(Br)cc2)o1 | -2.4%
14 | O=C(CSc1ncn[nH]1)Nc1nc(-c2cccc([N+](=O)[O-])c2)cs1 | -2.42%
15 | Cc1ccc(C)c(NC(=O)c2ccc(OC(=O)c3ccco3)cc2)c1 | -0.45%
16 | Cn1nnnc1SCC(=O)N1CCN(C(c2ccccc2)c2ccccc2)CC1 | 11% (active)
17 | CNC(=O)C1CCN(S(=O)(=O)c2c(C)noc2/C=C/c2cccc(C)c2)CC1 | 1.97%
18 | O=C1c2cccc3cccc(c23)C(=O)N1c1cccc(O)c1 | 3.66%
19 | CC(C)c1cc(NCc2ccccn2)n2c(nc3ccccc32)c1C#N | 1.69%
20 | OCCCC1CCCCN1Cc1nc(Cc2ccccc2Cl)no1 (configuration not stated) | 0.08%
21 | CCc1ccc(NC(=O)N2CCc3ccccc3C2)cc1 | -0.69%
22 | COC1=CC(=O)OC(c2ccc(OC)cc2)C1 (configuration not stated) | 3.44%
23 | O=C(/C=C\c1ccc2c(c1)OCO2)NC1(C(=O)Nc2ccc3c(c2)OCCO3)CCCCC1 | -13.2%
24 | O=C(NN=CC=Cc1ccccc1)C(O)C(O)C(=O)NN=CC=Cc1ccccc1 (configuration not stated) | 3.13%

Row | Structure (SMILES) | Tm shift relative to glycine control
25 | COc1cccc(NC(=O)CN(C)C(=O)Cc2ccc(Cl)cc2Cl)c1 | -0.7%
26 | COc1ccc(C2=Nn3c(nnc3-c3ccccc3OC)SC2)cc1OC1CCCC1 | -1.54%
27 | Cc1nc(SCc2ccc(F)cc2)c([N+](=O)[O-])[nH]1 | 13.7% (active)
28 | O=C1C=C(NCCNc2c(F)c(F)c(CO)c(F)c2F)CCC1 | -8.05%
29 | CCc1ccc(NC(=O)Cn2nnc(C(=O)NCc3ccc4c(c3)OCO4)c2N)cc1 | 8.72%
30 | COc1ccccc1N(CC(=O)N1CCCCC1)S(=O)(=O)c1ccccc1 | 0.84%
31 | CC(C)=CCc1ccc(O)c(=O)cc1C(C)C | -5.18%
32 | O=C(Nc1ccc(N2CCN(C(=O)C3CC3)CC2)cc1)c1cccs1 | 0.36%
33 | Cc1ccc(S(=O)(=O)N2CCN(CC(=O)N/N=C/c3cc([N+](=O)[O-])ccc3Cl)CC2)cc1 | 19.9% (active)
34 | CC(C)Sc1nnc([C@H](Cc2ccccc2)NC(=O)OC(C)(C)C)o1 | 32.2% (active)
35 | CC(C)N(C(=O)CSc1nnc(NC2CC2)s1)c1ccccc1 | -1.56%
36 | COCC1CCN(C(=O)c2ccc3oc(Cc4ccccc4)nc3c2)C1 (configuration not stated) | -2.47%
37 | COc1ccc(C)cc1-n1nnnc1SCc1nc2ccccc2c(=O)[nH]1 | 0.31%
38 | Cc1cc(NC(=O)COc2ccc([N+](=O)[O-])cc2)no1 | 1.03%
39 | CN(C)/C=C(/C(=O)c1ccccc1)S(=O)(=O)c1ccc(Cl)cc1 | -1.01%
40 | COc1ccc(C(=O)N2CCCCC2C(=O)Nc2ccc(-n3nc(C)cc3C)cc2)o1 (configuration not stated) | 6.75%
41 | CC(=O)N(Cc1cccs1)C1CCOC(C)(C)C1 (configuration not stated) | -1.65%
42 | Cc1ccsc1C1C(C#N)=C(N)OC2=C1C(=O)CC(C)(C)C2 (configuration not stated) | -2.21%
43 | O=C(COc1ccc2ccccc2c1)N1CCN(C(=O)c2cccs2)CC1 | 0.47%
44 | COc1ccc(NC(=O)c2cn(-c3ccccc3)nc2SC)cc1 | 18.1% (active)
45 | Cc1c(C(=O)Nc2ccccc2Cl)oc2ccc(S(=O)(=O)N3CCC4(CC3)OCCO4)cc12 | -0.83%
46 | CCOC(=O)c1oc2c(CN3CCN(C)CC3)c(O)ccc2c(=O)c1-c1ccc(Br)cc1 | -3.94%
47 | CCOC(=O)N1CCN(C(=O)COc2ccc3oc4c(c3c2)CCCC4)CC1 | 1.71%
